Experimental data reported in PubChem BioAssay AID1159580 (chemical genetic matrix, 2015).
Hit rate of the full screen: of about 5,500 compounds, about 2,000 (36%) were called active. Another 18% or so got no clear call; they are omitted. Rule as the data show it: active = normalized growth mostly below about 0.91 (no sharp cut-off); inconclusive = no clear call, values can overlap the other calls; inactive = mostly above about 0.92. This is one part of the list.

Test: chemical genetic growth profiling, strain panel (AID 1159580);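 also: tested at 20 µM; growth read once vehicle control cultures reached saturation at 30 °C; 1 = growth at the plate median or of vehicle wells; lower values mean less growth of the strain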
Conditions: S. cerevisiae deletion strains, growth OD

Measured: normalized growth

CC(C)(CO)Cc1cc(C(C)(C)C)c(O)c(C(C)(C)C)c1
inactive: locus YAL013W, strain DEP1, stronger effect = lower value 0.972 | locus YAL040C, strain CLN3, stronger effect = lower value 0.927 | locus YCL061C, strain MRC1 (second series), stronger effect = lower value 0.975 | locus YDR363W, strain ESC2, stronger effect = lower value 1.02 | locus YER002W, strain NOP16, stronger effect = lower value 0.968 | locus YGR078C, strain PAC10, stronger effect = lower value 0.978 | locus YGR229C, strain SMI1, stronger effect = lower value 0.898 | locus YNL175C, strain NOP13, stronger effect = lower value 0.954 | locus YNL197C, strain WHI3, stronger effect = lower value 0.959 | locus YNL224C, strain SQS1, stronger effect = lower value 0.962 | locus YNL322C, strain KRE1, stronger effect = lower value 0.975 | locus YOR083W, strain WHI5 (second series), stronger effect = lower value 0.951
